# From article PMC7862700, “An all-to-all approach to the identification of sequence-specific readers for epigenetic DNA modifications on cytosine”
# Key:
# Test in all cases: DAPPL (digital affinity profiling via proximity ligation, sequencing); 10 mM Tris-HCl pH 7.5, 50 mM NaCl, 1 mM DTT, 4% glycerol, room temperature, 30 min; GST-TFs on glutathione beads, 16-mer random dsDNA library, 0.1% formaldehyde crosslink after washing; high values mean tight binding
# FLI1 = biological target: T1, FLI1 (Homo sapiens, UniProt Q01543 1-452); settings: protein: recombinant; tags: N-terminal GST; dsDNA, one strand shown
# T1 sequence: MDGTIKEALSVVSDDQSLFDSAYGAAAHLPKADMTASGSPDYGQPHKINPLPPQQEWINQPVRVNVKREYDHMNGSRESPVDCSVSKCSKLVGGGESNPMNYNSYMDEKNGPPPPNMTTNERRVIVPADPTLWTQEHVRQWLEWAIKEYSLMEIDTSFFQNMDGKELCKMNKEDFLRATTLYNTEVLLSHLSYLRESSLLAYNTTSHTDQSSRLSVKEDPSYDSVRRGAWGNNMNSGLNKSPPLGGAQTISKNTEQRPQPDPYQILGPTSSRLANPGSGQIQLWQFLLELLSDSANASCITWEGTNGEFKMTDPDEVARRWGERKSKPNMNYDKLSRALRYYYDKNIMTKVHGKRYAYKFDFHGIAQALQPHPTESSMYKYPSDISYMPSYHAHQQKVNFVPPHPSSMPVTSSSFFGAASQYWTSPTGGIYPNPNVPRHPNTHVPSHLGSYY
# In short: (§1)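 Human transcription factors carrying a GST fusion were produced in yeast, bound to glutathione beads, tagged with DNA barcodes and pooled together with a tag-only sample. Each pool was held with 200 nmole of a random double-stranded 16-mer DNA library in Tris/NaCl/DTT/glycerol buffer for 30 min at room temperature, then washed, crosslinked in 0.1% formaldehyde, proximity-ligated with BsaI/T4 ligase (1 h, 37 °C), PCR-amplified and sequenced on an Illumina NextSeq500. Binding signal is the read frequency of each hexamer for a given factor divided by its frequency in the tag-only sample.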
# ELK1 = biological target: T2, ELK1 (Homo sapiens, UniProt P19419 1-428); settings: protein: recombinant; tags: N-terminal GST; dsDNA, one strand shown
# T2 sequence: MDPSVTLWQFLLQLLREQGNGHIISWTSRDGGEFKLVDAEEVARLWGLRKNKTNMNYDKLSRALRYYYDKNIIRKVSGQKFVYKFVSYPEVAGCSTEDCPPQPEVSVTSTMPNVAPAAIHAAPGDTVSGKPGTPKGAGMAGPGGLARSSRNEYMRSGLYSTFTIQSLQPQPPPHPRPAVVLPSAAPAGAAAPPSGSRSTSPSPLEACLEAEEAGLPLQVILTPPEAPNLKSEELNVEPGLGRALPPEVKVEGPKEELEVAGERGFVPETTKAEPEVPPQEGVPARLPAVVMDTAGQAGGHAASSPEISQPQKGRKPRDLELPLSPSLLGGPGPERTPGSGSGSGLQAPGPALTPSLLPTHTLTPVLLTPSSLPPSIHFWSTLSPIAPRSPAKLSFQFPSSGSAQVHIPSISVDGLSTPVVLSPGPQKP
# In short: as §1
# GABPA = biological target: T3, GABPA (Homo sapiens, UniProt Q06546 1-454); settings: protein: recombinant; tags: N-terminal GST; dsDNA, one strand shown
# T3 sequence: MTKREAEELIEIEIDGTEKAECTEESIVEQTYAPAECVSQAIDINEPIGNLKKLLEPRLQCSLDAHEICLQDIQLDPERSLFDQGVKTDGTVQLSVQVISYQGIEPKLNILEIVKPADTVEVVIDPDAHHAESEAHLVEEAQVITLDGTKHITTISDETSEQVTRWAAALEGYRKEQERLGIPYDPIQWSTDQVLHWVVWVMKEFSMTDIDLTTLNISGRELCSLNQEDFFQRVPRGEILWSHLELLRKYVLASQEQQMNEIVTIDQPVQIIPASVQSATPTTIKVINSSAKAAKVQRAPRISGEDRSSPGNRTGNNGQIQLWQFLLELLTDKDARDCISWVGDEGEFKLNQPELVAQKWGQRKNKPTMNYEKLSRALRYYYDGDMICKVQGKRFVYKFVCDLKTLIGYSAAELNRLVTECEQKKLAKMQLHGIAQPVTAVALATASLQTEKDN
# In short: as §1
# ERG = biological target: T4, ERG (Homo sapiens, UniProt P11308 1-479); settings: protein: recombinant; tags: N-terminal GST; dsDNA, one strand shown
# T4 sequence: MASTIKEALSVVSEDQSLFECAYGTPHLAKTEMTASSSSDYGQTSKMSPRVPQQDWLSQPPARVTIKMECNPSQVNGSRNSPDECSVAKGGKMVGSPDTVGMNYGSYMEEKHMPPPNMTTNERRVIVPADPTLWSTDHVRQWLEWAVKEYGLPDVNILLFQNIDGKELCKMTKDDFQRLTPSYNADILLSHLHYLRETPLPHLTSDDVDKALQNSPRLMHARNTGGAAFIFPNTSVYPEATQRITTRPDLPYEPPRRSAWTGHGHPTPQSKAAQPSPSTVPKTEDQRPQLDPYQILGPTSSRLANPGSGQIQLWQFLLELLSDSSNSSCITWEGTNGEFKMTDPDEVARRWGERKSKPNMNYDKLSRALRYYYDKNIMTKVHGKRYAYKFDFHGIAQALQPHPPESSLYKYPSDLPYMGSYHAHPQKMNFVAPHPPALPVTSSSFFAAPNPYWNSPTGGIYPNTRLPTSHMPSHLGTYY
# In short: as §1
# ELF1 = ELF1 (Homo sapiens, UniProt P32519 1-619); settings: protein: recombinant; tags: N-terminal GST; dsDNA, one strand shown
# Chain of ELF1 (P32519 whole entry): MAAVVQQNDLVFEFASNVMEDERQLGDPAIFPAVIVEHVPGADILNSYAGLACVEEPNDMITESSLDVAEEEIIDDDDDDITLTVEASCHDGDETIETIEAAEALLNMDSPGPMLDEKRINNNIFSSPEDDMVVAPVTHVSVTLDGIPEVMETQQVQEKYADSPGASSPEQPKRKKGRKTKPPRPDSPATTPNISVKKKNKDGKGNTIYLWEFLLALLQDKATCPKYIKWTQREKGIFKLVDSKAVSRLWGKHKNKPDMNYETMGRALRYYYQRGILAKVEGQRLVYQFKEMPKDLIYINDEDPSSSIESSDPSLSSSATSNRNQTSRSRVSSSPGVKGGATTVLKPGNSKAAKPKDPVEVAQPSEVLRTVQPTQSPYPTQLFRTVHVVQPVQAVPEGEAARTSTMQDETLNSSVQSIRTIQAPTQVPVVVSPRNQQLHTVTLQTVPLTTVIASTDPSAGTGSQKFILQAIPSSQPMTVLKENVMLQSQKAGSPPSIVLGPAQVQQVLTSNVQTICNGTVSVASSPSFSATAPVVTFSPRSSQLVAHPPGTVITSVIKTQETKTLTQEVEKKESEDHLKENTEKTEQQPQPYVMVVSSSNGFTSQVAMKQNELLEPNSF
# In short: as §1
# EHF = biological target: T5, EHF (Homo sapiens, UniProt Q9NZC4 1-300); settings: protein: recombinant; tags: N-terminal GST; dsDNA, one strand shown
# T5 sequence: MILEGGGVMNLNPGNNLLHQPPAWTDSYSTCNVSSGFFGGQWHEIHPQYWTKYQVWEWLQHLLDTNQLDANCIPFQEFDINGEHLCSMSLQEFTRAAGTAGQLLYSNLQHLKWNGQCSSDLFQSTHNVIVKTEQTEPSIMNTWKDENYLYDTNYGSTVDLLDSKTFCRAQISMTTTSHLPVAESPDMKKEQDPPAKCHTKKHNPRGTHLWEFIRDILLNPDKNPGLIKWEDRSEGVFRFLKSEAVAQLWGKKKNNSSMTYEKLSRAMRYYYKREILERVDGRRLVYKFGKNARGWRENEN
# In short: as §1
# SPI1 = SPI1 (Homo sapiens, UniProt P17947 1-270); settings: protein: recombinant; tags: N-terminal GST; dsDNA, one strand shown
# In short: as §1
# SPIB = SPIB (Homo sapiens, UniProt Q01892 1-262); settings: protein: recombinant; tags: N-terminal GST; dsDNA, one strand shown
# Chain of SPIB (Q01892 whole entry): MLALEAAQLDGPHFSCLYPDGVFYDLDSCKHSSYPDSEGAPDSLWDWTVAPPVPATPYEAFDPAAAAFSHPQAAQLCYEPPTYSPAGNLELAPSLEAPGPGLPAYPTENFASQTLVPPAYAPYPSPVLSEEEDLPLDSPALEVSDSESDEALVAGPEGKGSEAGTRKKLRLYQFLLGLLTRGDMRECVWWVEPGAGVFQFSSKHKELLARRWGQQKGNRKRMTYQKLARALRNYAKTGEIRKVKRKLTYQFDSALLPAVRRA
# In short: as §1
# ELK3 = biological target: T6, ELK3 (Homo sapiens, UniProt P41970 1-407); settings: protein: recombinant; tags: N-terminal GST; dsDNA, one strand shown
# T6 sequence: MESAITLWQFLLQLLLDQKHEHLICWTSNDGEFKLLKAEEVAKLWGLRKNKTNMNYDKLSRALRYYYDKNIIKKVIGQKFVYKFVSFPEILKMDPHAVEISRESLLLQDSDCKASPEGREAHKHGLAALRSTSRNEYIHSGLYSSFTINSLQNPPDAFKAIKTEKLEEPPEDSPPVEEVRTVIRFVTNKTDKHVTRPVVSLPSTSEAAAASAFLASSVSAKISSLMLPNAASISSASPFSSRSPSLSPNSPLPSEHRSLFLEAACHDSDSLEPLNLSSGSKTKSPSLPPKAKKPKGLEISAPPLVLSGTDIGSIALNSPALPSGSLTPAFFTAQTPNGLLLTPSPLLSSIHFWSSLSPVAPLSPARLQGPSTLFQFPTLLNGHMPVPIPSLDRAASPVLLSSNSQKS
# In short: as §1
# FEV = biological target: T7, FEV (Homo sapiens, UniProt Q99581 1-238); settings: protein: recombinant; tags: N-terminal GST; dsDNA, one strand shown
# T7 sequence: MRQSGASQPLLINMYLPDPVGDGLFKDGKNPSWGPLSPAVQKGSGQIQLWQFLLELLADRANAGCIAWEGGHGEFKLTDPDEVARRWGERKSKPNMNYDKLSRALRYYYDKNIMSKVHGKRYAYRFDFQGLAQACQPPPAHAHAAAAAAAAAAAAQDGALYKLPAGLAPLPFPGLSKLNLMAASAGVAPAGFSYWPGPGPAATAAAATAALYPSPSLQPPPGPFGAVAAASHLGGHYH
# In short: as §1
# ETV5 = ETV5 (Homo sapiens, UniProt P41161 1-510); settings: protein: recombinant; tags: N-terminal GST; dsDNA, one strand shown
# Chain of ETV5 (P41161 whole entry): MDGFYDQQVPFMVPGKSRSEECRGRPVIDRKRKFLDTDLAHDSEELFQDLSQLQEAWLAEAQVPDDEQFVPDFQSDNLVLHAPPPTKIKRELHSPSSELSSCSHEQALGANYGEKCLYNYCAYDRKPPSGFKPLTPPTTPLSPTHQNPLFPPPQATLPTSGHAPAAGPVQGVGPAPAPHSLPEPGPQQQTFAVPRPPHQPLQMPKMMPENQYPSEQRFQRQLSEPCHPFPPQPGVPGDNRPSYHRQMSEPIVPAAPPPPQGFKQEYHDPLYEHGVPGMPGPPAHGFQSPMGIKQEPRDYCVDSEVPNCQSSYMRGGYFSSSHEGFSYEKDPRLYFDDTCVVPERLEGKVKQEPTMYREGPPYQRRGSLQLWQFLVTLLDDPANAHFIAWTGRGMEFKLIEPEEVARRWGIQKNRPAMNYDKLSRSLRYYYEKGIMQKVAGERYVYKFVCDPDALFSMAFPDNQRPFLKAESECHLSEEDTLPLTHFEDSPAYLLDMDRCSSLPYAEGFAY
# In short: as §1
# HSF1 = HSF1 (Homo sapiens, UniProt Q00613 1-529); settings: protein: recombinant; tags: N-terminal GST; chain copies: 3; dsDNA, one strand shown
# Chain of HSF1 (Q00613 whole entry): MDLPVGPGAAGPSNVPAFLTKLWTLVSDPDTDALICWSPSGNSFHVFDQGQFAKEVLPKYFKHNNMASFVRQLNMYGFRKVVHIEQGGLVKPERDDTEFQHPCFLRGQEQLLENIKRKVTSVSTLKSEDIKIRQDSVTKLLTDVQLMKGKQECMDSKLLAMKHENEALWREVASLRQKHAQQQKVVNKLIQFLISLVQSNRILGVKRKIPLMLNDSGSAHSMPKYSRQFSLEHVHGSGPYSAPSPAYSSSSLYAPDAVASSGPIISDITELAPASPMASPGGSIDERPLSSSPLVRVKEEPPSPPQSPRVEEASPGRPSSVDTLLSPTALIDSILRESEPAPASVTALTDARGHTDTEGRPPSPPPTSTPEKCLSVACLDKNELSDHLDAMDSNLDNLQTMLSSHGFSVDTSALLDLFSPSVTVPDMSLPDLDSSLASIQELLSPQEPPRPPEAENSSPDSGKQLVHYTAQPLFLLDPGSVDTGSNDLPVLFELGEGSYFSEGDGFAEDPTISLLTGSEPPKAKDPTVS
# In short: as §1
# SPIC = biological target: T8, SPIC (Homo sapiens, UniProt Q8N5J4 1-248); settings: protein: recombinant; tags: N-terminal GST; dsDNA, one strand shown
# T8 sequence: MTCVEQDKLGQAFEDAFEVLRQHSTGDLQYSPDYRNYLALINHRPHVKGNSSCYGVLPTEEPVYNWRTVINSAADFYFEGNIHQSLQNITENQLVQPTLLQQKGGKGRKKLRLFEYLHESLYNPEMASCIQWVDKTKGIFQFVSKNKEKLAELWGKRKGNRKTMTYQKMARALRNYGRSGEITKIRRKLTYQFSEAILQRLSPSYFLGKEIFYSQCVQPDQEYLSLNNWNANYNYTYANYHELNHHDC
# In short: as §1
# ELF4 = ELF4 (Homo sapiens, UniProt Q99607 1-663); settings: protein: recombinant; tags: N-terminal GST; dsDNA, one strand shown
# Chain of ELF4 (Q99607 whole entry): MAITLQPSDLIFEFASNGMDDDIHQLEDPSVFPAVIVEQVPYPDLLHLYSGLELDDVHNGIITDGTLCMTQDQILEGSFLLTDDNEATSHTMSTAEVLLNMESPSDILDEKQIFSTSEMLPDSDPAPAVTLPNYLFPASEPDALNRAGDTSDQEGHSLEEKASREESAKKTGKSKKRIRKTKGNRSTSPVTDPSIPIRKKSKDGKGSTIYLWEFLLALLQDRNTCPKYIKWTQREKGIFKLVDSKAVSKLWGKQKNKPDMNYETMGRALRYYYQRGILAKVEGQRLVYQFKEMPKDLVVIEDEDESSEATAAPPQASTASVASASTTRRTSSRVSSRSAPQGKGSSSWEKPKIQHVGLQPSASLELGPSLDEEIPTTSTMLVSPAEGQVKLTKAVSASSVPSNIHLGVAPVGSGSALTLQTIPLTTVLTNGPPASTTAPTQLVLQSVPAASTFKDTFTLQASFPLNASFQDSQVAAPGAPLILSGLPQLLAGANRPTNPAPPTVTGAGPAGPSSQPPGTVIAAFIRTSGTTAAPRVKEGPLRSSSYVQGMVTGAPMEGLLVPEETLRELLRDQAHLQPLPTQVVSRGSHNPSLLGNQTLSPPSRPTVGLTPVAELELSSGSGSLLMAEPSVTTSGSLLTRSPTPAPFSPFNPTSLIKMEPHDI
# In short: as §1
# ELK4 = biological target: T9, ELK4 (Homo sapiens, UniProt P28324-2 1-405); settings: protein: recombinant; tags: N-terminal GST; dsDNA, one strand shown
# T9 sequence: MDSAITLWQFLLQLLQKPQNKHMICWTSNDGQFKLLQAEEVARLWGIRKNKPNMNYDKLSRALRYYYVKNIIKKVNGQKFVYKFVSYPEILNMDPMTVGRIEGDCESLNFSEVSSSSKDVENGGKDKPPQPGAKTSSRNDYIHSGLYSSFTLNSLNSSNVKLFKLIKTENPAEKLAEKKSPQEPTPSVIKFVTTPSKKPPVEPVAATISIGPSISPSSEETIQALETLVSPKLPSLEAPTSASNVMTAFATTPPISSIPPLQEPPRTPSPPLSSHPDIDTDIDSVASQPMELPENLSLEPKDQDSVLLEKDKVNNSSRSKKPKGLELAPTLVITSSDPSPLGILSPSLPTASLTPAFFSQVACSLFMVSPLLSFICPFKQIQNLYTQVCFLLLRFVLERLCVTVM
# In short: as §1
# ETV2 = biological target: T10, ETV2 (Homo sapiens, UniProt O00321 1-342); settings: protein: recombinant; tags: N-terminal GST; dsDNA, one strand shown
# T10 sequence: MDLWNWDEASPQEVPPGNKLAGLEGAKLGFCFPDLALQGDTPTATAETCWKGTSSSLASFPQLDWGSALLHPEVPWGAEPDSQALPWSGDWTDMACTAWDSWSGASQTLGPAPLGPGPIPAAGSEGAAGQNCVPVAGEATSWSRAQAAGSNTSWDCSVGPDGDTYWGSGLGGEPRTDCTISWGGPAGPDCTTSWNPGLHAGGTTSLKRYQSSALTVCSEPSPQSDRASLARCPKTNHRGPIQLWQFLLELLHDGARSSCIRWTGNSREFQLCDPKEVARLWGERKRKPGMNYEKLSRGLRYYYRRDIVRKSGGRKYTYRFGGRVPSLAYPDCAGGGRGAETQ
# In short: as §1
# ELF3 = biological target: T11, ELF3 (Homo sapiens, UniProt P78545 1-371); settings: protein: recombinant; tags: N-terminal GST; dsDNA, one strand shown
# T11 sequence: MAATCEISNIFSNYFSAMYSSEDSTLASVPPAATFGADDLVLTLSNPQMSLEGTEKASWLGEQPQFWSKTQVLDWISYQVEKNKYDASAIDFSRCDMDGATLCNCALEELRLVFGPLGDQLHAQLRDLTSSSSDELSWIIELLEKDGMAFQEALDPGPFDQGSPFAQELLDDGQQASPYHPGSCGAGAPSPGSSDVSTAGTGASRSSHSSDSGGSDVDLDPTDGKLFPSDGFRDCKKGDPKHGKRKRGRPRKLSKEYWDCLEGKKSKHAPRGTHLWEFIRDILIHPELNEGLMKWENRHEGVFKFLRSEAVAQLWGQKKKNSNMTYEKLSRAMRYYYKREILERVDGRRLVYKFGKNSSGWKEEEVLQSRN
# In short: as §1
# CRX = CRX (Homo sapiens, UniProt O43186 1-299); settings: protein: recombinant; tags: N-terminal GST; dsDNA, one strand shown
# Chain of CRX (O43186 whole entry): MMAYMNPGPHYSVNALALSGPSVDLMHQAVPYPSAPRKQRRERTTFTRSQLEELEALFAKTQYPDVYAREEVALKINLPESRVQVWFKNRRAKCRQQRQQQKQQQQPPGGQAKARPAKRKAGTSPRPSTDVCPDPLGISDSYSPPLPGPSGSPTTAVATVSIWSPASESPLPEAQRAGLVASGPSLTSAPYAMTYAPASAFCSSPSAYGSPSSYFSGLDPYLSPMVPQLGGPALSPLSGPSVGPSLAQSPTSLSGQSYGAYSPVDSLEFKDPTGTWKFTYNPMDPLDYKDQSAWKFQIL
# In short: as §1
# ETV1 = ETV1 (Homo sapiens, UniProt P50549 1-477); settings: protein: recombinant; tags: N-terminal GST; dsDNA, one strand shown
# Chain of ETV1 (P50549 whole entry): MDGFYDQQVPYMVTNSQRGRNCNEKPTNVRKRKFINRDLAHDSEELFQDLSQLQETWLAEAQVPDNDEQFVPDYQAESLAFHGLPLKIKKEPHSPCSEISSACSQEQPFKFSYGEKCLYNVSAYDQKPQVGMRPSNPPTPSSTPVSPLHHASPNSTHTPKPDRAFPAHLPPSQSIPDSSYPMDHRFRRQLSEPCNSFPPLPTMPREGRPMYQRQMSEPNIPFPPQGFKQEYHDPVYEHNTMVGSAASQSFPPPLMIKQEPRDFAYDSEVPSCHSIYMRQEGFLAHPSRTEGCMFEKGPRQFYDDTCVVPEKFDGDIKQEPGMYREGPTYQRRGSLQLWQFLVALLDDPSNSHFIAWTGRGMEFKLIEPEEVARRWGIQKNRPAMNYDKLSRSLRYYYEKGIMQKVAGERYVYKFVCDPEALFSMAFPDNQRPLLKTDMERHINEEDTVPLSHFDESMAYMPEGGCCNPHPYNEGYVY
# In short: as §1
sequence,measurement,setting,value
ACTCTC,binding signal,FLI1,"1.5 fold enrichment (6-mer frequency, TF over GST control)"
same,binding signal,ELK1,"1.59 fold enrichment (6-mer frequency, TF over GST control)"
same,binding signal,GABPA,"1.41 fold enrichment (6-mer frequency, TF over GST control)"
same,binding signal,ERG,"1.47 fold enrichment (6-mer frequency, TF over GST control)"
same,binding signal,ELF1,"1.55 fold enrichment (6-mer frequency, TF over GST control)"
same,binding signal,EHF,"1.47 fold enrichment (6-mer frequency, TF over GST control)"
same,binding signal,SPI1,"1.49 fold enrichment (6-mer frequency, TF over GST control)"
same,binding signal,SPIB,"1.47 fold enrichment (6-mer frequency, TF over GST control)"
same,binding signal,ELK3,"1.44 fold enrichment (6-mer frequency, TF over GST control)"
same,binding signal,FEV,"1.42 fold enrichment (6-mer frequency, TF over GST control)"
same,binding signal,ETV5,"1.42 fold enrichment (6-mer frequency, TF over GST control)"
same,binding signal,HSF1,"1.55 fold enrichment (6-mer frequency, TF over GST control)"
same,binding signal,SPIC,"1.47 fold enrichment (6-mer frequency, TF over GST control)"
same,binding signal,ELF4,"1.49 fold enrichment (6-mer frequency, TF over GST control)"
same,binding signal,ELK4,"1.55 fold enrichment (6-mer frequency, TF over GST control)"
same,binding signal,ETV2,"1.39 fold enrichment (6-mer frequency, TF over GST control)"
same,binding signal,ELF3,"1.88 fold enrichment (6-mer frequency, TF over GST control)"
same,binding signal,CRX,"1.31 fold enrichment (6-mer frequency, TF over GST control)"
same,binding signal,ETV1,"1.53 fold enrichment (6-mer frequency, TF over GST control)"
